# Laboratory results: article PMC5540273 (PLoS ONE, 2017)
# Assays:
# Conditions in all cases: concentration: 1 μM, replicates: in singlicate; n = 1
# ACVR1 = system: ACVR1
# ACVR2A = system: ACVR2A
# ACVR2B = system: ACVR2B
# ACVRL1 = system: ACVRL1
# ADCK3 = system: T1, ADCK3
# T1 construct: gene CABC1
# ADCK4 = system: ADCK4
# AKT1 = system: AKT1
# AKT2 = system: AKT2
# AKT3 = system: AKT3
# ALK = system: ALK
# 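Note: KINOMEscan kinase panel screen.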
SMILES,%Inh (ACVR1) [%],%Inh (ACVR2A) [%],%Inh (ACVR2B) [%],%Inh (ACVRL1) [%],%Inh (ADCK3) [%],%Inh (ADCK4) [%],%Inh (AKT1) [%],%Inh (AKT2) [%],%Inh (AKT3) [%],%Inh (ALK) [%]
Cc1ccc(NC(=O)c2ccc(Cl)cc2)cc1-c1ccc(C(=O)Nc2ccncc2)cc1 [GSK1398467],7,0,10,0,15,0,0,19,0,18
O=C1NC(=O)C(c2ccc(Cl)cc2)=C1Nc1ccc(O)cc1 [SB-340867],11,0,0,0,0,0,1,0,0,0
Cc1ccc(NC(=O)Nc2ccc(Cl)c(C(F)(F)F)c2)cc1-c1ccc(C(=O)Nc2ccncc2)cc1 [GSK1398470],1,0,0,0,14,2,0,16,0,0
COC(=O)C(Cc1ccccc1)NC(=O)NC1CCN(c2ccnc(Nc3ccc(F)cc3)n2)C1 (centres unmarked) [GSK1379714],6,0,6,0,21,36,0,0,0,0
COc1ccc(Nc2nccc(NCCNC(=O)Nc3cc(C)ccc3C)n2)cc1 [GSK1379899],2,2,6,0,0,0,0,0,0,1
